# From article PMC7862700, “An all-to-all approach to the identification of sequence-specific readers for epigenetic DNA modifications on cytosine”
# What was measured:
# Assay in all cases: DAPPL (digital affinity profiling via proximity ligation, sequencing); 10 mM Tris-HCl pH 7.5, 50 mM NaCl, 1 mM DTT, 4% glycerol, room temperature, 30 min; GST-TFs on glutathione beads, 16-mer random dsDNA library, 0.1% formaldehyde crosslink after washing; high values mean tight binding
# [1] = target: T1, FEV (Homo sapiens, UniProt Q99581 1-238); details: protein: recombinant; tags: N-terminal GST; dsDNA, one strand shown
# T1 sequence: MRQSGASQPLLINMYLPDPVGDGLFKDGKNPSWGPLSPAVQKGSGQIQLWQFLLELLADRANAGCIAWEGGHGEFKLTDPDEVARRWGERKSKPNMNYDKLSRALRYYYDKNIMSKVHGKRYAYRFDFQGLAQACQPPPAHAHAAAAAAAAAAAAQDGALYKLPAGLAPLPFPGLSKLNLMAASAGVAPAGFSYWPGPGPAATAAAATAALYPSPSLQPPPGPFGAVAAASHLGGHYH
# In short: (§1)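 Binding signal is defined as a hexamer's read frequency for one factor over its frequency for the tag-only sample. To obtain reads, GST-fused human transcription factors were expressed in yeast, captured on glutathione beads, barcoded with DNA and pooled with that sample. Pools met 200 nmole of a 16-mer random double-stranded DNA library in Tris/NaCl/DTT/glycerol buffer for 30 min at room temperature before washing, 0.1% formaldehyde crosslinking, proximity ligation (BsaI/T4 ligase, 1 h, 37 °C), PCR and Illumina NextSeq500 sequencing.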
# [2] = target: ETV5 (Homo sapiens, UniProt P41161 1-510); details: protein: recombinant; tags: N-terminal GST; dsDNA, one strand shown
# Sequence of ETV5 (P41161 whole entry): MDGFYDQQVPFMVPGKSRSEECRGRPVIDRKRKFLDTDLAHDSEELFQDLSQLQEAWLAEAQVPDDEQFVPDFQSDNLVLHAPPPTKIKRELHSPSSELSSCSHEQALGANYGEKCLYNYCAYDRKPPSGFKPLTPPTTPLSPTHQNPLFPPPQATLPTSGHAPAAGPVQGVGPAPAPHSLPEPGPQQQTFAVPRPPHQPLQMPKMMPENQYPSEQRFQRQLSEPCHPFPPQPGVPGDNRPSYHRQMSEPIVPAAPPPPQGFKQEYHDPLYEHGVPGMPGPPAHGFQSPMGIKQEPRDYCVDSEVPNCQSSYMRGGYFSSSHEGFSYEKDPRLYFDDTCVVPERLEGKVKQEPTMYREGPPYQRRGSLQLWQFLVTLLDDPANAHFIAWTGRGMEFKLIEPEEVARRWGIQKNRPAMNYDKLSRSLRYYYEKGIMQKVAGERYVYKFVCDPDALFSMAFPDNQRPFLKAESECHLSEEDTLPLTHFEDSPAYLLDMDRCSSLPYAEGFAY
# In short: as §1
# [3] = target: HSF1 (Homo sapiens, UniProt Q00613 1-529); details: protein: recombinant; tags: N-terminal GST; chain copies: 3; dsDNA, one strand shown
# Sequence of HSF1 (Q00613 whole entry): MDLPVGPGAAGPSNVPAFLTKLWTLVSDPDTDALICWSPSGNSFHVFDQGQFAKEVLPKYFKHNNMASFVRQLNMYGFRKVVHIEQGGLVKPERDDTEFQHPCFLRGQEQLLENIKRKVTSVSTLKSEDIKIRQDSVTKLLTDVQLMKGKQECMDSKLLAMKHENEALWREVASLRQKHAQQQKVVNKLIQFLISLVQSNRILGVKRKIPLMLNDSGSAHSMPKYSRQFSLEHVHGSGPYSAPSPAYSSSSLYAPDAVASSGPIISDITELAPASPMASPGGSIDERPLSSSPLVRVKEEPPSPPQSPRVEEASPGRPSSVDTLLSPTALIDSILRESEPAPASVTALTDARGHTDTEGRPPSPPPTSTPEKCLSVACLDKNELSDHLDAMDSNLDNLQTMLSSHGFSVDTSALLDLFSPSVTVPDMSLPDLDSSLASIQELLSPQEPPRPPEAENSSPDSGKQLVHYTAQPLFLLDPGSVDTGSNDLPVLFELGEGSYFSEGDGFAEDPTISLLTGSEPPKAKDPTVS
# In short: as §1
# [4] = target: T2, SPIC (Homo sapiens, UniProt Q8N5J4 1-248); details: protein: recombinant; tags: N-terminal GST; dsDNA, one strand shown
# T2 sequence: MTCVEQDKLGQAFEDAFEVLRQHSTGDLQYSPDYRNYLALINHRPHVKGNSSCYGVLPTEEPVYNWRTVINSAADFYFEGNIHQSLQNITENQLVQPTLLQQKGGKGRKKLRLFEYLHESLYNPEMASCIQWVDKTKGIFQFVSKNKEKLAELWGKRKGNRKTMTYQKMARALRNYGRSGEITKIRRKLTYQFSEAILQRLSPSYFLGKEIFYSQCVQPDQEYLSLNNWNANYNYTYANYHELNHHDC
# In short: as §1
# [5] = target: ELF4 (Homo sapiens, UniProt Q99607 1-663); details: protein: recombinant; tags: N-terminal GST; dsDNA, one strand shown
# Sequence of ELF4 (Q99607 whole entry): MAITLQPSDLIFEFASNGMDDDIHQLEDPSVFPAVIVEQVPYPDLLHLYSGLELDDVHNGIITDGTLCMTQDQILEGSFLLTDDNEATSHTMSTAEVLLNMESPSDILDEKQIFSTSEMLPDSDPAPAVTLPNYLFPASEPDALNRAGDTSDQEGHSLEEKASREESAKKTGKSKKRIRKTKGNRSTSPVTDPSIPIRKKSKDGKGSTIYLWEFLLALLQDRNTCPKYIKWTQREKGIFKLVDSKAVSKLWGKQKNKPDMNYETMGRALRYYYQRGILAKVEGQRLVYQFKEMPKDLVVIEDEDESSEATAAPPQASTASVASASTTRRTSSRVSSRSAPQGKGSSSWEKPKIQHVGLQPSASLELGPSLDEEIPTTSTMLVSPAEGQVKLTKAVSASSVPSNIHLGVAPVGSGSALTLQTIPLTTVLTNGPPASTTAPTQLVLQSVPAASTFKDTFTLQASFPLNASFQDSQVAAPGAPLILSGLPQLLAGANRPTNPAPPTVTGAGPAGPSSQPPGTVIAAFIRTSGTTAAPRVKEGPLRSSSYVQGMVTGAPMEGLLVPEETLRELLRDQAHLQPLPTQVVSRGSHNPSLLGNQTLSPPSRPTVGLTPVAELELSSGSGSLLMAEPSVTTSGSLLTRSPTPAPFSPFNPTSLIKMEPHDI
# In short: as §1
# [6] = target: T3, ELK4 (Homo sapiens, UniProt P28324-2 1-405); details: protein: recombinant; tags: N-terminal GST; dsDNA, one strand shown
# T3 sequence: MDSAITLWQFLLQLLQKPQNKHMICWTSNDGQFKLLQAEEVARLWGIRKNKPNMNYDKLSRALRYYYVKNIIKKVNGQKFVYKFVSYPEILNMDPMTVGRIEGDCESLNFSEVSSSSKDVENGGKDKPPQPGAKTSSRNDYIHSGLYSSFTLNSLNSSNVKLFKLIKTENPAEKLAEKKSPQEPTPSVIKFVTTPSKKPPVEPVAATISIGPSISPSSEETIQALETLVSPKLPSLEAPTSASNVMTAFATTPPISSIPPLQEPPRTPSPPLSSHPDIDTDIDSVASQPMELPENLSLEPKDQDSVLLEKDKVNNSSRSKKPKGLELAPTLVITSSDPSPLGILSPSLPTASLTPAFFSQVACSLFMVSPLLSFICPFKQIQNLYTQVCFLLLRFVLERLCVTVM
# In short: as §1
# [7] = target: T4, ETV2 (Homo sapiens, UniProt O00321 1-342); details: protein: recombinant; tags: N-terminal GST; dsDNA, one strand shown
# T4 sequence: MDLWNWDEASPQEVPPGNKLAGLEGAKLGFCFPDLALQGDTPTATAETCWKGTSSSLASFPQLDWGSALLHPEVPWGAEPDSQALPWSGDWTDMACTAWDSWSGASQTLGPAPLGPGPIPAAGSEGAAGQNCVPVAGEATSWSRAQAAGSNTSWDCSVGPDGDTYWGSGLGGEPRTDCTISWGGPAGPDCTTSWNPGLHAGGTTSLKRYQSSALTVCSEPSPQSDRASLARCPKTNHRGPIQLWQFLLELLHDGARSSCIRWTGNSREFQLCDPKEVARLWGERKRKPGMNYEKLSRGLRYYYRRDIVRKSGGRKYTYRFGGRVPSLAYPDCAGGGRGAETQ
# In short: as §1
# [8] = target: T5, ELF3 (Homo sapiens, UniProt P78545 1-371); details: protein: recombinant; tags: N-terminal GST; dsDNA, one strand shown
# T5 sequence: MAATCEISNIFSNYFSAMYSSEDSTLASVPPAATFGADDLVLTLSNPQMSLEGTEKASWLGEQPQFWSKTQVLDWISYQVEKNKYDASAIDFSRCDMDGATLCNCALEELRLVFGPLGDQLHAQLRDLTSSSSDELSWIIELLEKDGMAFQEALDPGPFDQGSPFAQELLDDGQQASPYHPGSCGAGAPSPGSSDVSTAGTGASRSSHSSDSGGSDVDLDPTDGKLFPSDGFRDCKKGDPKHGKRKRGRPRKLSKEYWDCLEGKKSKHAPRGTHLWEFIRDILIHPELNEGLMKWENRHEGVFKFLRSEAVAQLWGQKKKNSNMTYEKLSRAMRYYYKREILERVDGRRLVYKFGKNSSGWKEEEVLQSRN
# In short: as §1
# [9] = target: CRX (Homo sapiens, UniProt O43186 1-299); details: protein: recombinant; tags: N-terminal GST; dsDNA, one strand shown
# Sequence of CRX (O43186 whole entry): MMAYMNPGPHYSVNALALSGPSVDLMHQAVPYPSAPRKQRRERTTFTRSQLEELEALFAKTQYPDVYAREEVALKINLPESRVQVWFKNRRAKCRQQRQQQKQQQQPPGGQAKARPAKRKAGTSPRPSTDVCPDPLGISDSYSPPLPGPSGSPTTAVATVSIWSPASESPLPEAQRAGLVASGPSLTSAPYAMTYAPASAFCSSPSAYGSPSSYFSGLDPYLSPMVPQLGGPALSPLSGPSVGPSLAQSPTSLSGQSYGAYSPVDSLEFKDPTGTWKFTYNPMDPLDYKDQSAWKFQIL
# In short: as §1
# [10] = target: ETV1 (Homo sapiens, UniProt P50549 1-477); details: protein: recombinant; tags: N-terminal GST; dsDNA, one strand shown
# Sequence of ETV1 (P50549 whole entry): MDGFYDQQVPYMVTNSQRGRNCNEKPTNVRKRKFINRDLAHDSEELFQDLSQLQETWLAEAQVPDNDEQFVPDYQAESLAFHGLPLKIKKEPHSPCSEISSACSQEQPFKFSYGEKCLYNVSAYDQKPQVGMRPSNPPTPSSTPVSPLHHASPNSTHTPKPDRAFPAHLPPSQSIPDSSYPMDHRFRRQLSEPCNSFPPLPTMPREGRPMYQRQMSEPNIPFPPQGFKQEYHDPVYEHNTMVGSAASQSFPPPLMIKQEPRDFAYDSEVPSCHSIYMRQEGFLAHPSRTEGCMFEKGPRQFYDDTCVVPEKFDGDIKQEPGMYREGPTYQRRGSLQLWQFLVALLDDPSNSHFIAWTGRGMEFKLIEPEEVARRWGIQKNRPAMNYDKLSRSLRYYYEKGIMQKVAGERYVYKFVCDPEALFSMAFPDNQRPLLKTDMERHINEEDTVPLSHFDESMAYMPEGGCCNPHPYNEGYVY
# In short: as §1
# [11] = target: T6, ERF (Homo sapiens, UniProt P50548 1-548); details: protein: recombinant; tags: N-terminal GST; dsDNA, one strand shown
# T6 sequence: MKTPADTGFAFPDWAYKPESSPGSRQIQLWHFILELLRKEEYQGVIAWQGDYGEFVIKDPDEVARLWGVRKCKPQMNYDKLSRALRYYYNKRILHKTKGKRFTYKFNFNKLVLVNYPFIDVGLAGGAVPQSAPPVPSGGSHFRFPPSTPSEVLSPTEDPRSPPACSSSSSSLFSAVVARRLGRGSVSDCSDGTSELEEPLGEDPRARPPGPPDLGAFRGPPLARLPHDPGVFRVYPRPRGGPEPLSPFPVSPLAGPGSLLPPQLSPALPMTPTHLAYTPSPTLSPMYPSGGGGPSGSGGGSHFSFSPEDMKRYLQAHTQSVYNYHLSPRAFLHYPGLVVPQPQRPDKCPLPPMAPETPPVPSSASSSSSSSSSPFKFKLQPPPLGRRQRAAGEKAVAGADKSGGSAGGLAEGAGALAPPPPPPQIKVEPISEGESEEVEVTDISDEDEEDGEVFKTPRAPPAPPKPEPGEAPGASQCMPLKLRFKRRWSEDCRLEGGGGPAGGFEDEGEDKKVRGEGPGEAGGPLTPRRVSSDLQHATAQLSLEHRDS
# In short: as §1
# [12] = target: T7, ETV3L (Homo sapiens, UniProt Q6ZN32 1-361); details: protein: recombinant; tags: N-terminal GST; dsDNA, one strand shown
# T7 sequence: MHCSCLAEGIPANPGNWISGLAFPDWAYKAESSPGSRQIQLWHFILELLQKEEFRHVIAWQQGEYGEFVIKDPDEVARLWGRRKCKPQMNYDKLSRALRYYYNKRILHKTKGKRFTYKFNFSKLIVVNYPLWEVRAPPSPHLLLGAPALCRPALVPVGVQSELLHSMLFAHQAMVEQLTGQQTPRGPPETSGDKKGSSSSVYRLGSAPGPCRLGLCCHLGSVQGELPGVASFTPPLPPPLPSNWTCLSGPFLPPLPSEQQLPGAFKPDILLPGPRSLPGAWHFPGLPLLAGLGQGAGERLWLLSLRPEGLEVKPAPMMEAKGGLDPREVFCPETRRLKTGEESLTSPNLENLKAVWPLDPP
# In short: as §1
# [13] = target: T8, ETS2 (Homo sapiens, UniProt P15036 1-469); details: protein: recombinant; tags: N-terminal GST; dsDNA, one strand shown
# T8 sequence: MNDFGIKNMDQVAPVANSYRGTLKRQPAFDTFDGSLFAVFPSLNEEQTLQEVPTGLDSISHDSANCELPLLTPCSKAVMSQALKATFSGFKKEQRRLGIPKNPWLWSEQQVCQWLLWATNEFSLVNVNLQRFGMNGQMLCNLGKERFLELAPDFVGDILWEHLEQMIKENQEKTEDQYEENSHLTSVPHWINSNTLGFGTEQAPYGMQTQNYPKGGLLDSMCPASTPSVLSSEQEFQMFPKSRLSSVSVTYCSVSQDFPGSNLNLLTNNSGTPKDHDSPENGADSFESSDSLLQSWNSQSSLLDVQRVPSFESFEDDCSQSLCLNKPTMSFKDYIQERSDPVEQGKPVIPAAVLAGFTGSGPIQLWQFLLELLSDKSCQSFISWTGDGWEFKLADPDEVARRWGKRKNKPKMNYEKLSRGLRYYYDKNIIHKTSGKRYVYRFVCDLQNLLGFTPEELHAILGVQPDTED
# In short: as §1
# [14] = target: T9, SPDEF (Homo sapiens, UniProt O95238 1-335); details: protein: recombinant; tags: N-terminal GST; dsDNA, one strand shown
# T9 sequence: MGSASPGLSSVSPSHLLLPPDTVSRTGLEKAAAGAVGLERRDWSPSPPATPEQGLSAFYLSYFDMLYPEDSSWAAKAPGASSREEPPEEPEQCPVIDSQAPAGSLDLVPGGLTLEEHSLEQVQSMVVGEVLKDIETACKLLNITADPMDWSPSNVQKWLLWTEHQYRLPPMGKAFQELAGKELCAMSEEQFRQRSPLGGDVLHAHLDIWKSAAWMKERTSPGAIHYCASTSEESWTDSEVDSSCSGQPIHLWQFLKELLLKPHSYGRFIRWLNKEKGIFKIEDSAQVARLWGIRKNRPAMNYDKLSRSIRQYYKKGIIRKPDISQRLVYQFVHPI
# In short: as §1
# [15] = target: T10, ETV7 (Homo sapiens, UniProt Q9Y603 1-341); details: protein: recombinant; tags: N-terminal GST; dsDNA, one strand shown
# T10 sequence: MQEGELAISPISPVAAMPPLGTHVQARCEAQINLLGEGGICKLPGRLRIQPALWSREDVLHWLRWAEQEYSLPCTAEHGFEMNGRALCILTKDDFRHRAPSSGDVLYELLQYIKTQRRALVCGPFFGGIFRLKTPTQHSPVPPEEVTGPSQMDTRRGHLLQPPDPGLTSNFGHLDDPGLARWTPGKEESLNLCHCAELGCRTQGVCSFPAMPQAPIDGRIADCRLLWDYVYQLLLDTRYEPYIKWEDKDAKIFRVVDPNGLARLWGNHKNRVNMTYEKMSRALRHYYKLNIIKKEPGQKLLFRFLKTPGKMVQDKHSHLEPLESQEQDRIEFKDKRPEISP
# In short: as §1
# [16] = target: T11, ELF5 (Homo sapiens, UniProt Q9UKW6-2 1-255); details: protein: recombinant; tags: N-terminal GST; dsDNA, one strand shown
# T11 sequence: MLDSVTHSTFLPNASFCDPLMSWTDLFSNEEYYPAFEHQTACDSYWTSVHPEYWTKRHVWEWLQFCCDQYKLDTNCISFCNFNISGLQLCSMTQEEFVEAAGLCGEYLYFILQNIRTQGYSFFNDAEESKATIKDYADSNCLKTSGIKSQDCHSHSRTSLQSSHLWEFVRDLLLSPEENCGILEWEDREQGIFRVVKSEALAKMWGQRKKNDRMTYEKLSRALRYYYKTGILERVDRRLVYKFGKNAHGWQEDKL
# In short: as §1
# [17] = target: T12, ETV3 (Homo sapiens, UniProt P41162-2 1-143); details: protein: recombinant; tags: N-terminal GST; dsDNA, one strand shown
# T12 sequence: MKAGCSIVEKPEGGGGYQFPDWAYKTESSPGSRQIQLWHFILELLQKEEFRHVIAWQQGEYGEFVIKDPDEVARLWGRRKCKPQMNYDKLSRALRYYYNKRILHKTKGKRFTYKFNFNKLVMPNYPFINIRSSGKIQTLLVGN
# In short: as §1
# [18] = target: ETV6 (Homo sapiens, UniProt P41212 1-452); details: protein: recombinant; tags: N-terminal GST; dsDNA, one strand shown
# Sequence of ETV6 (P41212 whole entry): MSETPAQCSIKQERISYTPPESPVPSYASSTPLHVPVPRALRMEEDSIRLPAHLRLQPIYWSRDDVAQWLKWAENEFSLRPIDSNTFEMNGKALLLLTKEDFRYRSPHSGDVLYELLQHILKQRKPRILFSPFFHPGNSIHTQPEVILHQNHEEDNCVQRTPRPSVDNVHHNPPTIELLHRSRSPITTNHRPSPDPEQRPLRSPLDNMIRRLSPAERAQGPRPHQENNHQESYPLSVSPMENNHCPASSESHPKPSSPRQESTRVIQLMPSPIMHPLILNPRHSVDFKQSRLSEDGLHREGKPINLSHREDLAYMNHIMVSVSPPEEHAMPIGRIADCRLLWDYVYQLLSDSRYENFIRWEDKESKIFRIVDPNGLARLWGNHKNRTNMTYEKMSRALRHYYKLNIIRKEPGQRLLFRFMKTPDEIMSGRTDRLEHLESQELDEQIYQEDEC
# In short: as §1
sequence,measurement,setting,value
TGCTTT,binding signal,[1],"1.05 fold enrichment (6-mer frequency, TF over GST control)"
same,binding signal,[2],"1.05 fold enrichment (6-mer frequency, TF over GST control)"
same,binding signal,[3],"1.05 fold enrichment (6-mer frequency, TF over GST control)"
same,binding signal,[4],"1.16 fold enrichment (6-mer frequency, TF over GST control)"
same,binding signal,[5],"1.14 fold enrichment (6-mer frequency, TF over GST control)"
same,binding signal,[6],"1.23 fold enrichment (6-mer frequency, TF over GST control)"
same,binding signal,[7],"1.12 fold enrichment (6-mer frequency, TF over GST control)"
same,binding signal,[8],"1.05 fold enrichment (6-mer frequency, TF over GST control)"
same,binding signal,[9],"1.09 fold enrichment (6-mer frequency, TF over GST control)"
same,binding signal,[10],"1.06 fold enrichment (6-mer frequency, TF over GST control)"
same,binding signal,[11],"1.29 fold enrichment (6-mer frequency, TF over GST control)"
same,binding signal,[12],"1.11 fold enrichment (6-mer frequency, TF over GST control)"
same,binding signal,[13],"1.07 fold enrichment (6-mer frequency, TF over GST control)"
same,binding signal,[14],"1.02 fold enrichment (6-mer frequency, TF over GST control)"
same,binding signal,[15],"1.19 fold enrichment (6-mer frequency, TF over GST control)"
same,binding signal,[16],"1.15 fold enrichment (6-mer frequency, TF over GST control)"
same,binding signal,[17],"1.14 fold enrichment (6-mer frequency, TF over GST control)"
same,binding signal,[18],"1.1 fold enrichment (6-mer frequency, TF over GST control)"
